Reference: PubChem BioAssay (EPA / NIEHS)
Calls of active or inactive are those of the source. How the source made its calls: active means hit-call score of the fitted dose curve at least 0.9, where 1 is the maximum; inactive means score below 0.9.

Columns and labels:
[1] = ATG_GLI_CIS: Attagene CIS-FACTORIAL HepG2 Assay for human Zinc Finger Protein GLI1 (AID 2282945); conditions: HepG2, Attagene cis-factorial reporter mRNA, GLI element; actives raise or lower the signal
Procedure, shortened: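 Bidirectional curve fits relative to DMSO, using reporter mRNA levels from RT-PCR plus capillary electrophoresis. Cells were HepG2 transiently carrying cis-regulated reporter constructs, harvested 24 h after dosing.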

[2] = ATG_ISRE_CIS: Attagene CIS-FACTORIAL HepG2 Assay for human Interferon Regulatory Factor 1 (IRF1) binding to an Interferon-Stimulated Response Element (ISRE) (AID 2282948); conditions: HepG2 ISRE cis-reporter (Attagene), mRNA transcription readout; actives raise or lower the signal
Procedure, shortened: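 Signal reflects induction or loss of ISRE-linked reporter mRNA in transiently transfected HepG2 cells after a 24 h treatment, detected by fluorescent RT-PCR fragments on capillary electrophoresis and normalised to DMSO.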

[3] = ATG_M_32_CIS: Attagene CIS-FACTORIAL HepG2 Assay for M32 Transcription Factor (Internal Marker) (AID 2282949); conditions: HepG2 Attagene cis-factorial M32 reporter, mRNA; actives raise or lower the signal;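 further: background control marker of the multiplexed CIS panel rather than a real target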
Procedure, shortened: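 HepG2 human liver cells transiently transfected with cis-promoter-driven multiple reporter transcription units, dosed 24 h. Reporter mRNA quantified by RT-PCR, FAM-labelled primer extension, HpaI digest and capillary electrophoresis; bidirectional fit versus DMSO baseline.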

[4] = ATG_M_06_CIS: Attagene CIS-FACTORIAL HepG2 Assay for M06 Transcription Factor (Internal Marker) (AID 2282950); conditions: HepG2 Attagene CIS-FACTORIAL M06 internal marker reporter; actives raise or lower the signal
Procedure, shortened: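 Internal background marker within multiplexed cis-reporter HepG2 system. Cells transiently transfected, dosed 24 h; reporter mRNA measured by RT-PCR, HpaI digestion and capillary electrophoresis. Bidirectional fit relative to DMSO.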

[5] = molecular target: Hypoxia-inducible factor 1-alpha (Homo sapiens) (UniProt Q16665); assay: ATG_HIF1a_CIS: Attagene CIS-FACTORIAL HepG2 Assay for human Hypoxia Inducible Factor 1 (HIF1A) (AID 2282951); conditions: HepG2 Attagene cis-factorial HIF1a reporter transcription; actives raise or lower the signal
Procedure, shortened: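 After 24 h chemical exposure of reporter-transfected HepG2 cells, reporter cDNA was PCR-amplified, labelled by 6-FAM primer extension (2 min 95 C, 20 s 68 C, 10 min 72 C), HpaI-cut (2 h, 37 C) and analysed by CE.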

[6] = molecular target: Hepatocyte nuclear factor 6 (Homo sapiens) (UniProt Q9UBC0); assay: ATG_HNF6_CIS: Attagene CIS-FACTORIAL HepG2 Assay for human Hepatocyte Nuclear Factor 6 (HNF6) (AID 2282952); conditions: HepG2 Attagene cis-factorial HNF6 reporter transcription; actives raise or lower the signal
Procedure, shortened: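 Activity values derive from bidirectional fitting against DMSO of reporter mRNA levels, measured by capillary electrophoresis of labelled RT-PCR products from HepG2 cells exposed 24 h.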

[7] = molecular target: Heat shock factor protein 1 (Homo sapiens) (UniProt Q00613); assay: ATG_HSE_CIS: Attagene CIS-FACTORIAL HepG2 Assay for human Heat Shock Transcription Factor 1 (HSE) (AID 2282953); conditions: HepG2 HSE cis-reporter, Attagene RNA transcription; actives raise or lower the signal
Procedure, shortened: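 HepG2 cells transfected with cis-promoter reporter units sensing endogenous transcription factor activity; reporter mRNA quantified 24 h post-dose by RT-PCR and capillary electrophoresis of 6-FAM-labelled products. Bidirectional fitting against DMSO.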

[8] = ATG_MRE_CIS: Attagene CIS-FACTORIAL HepG2 Assay for human Metal Responsive Element (MRE) (AID 2282954); conditions: HepG2 MRE cis-reporter transcription, Attagene multiplex; actives raise or lower the signal
Procedure, shortened: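 Endogenous MRE-dependent transcription read as reporter mRNA in transiently transfected human HepG2 cells at 24 h. RNA reverse-transcribed, PCR-amplified, labelled and resolved by capillary electrophoresis; gain or loss relative to DMSO.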

[9] = molecular target: Paired box protein Pax-6 (Homo sapiens) (UniProt P26367); assay: ATG_Pax6_CIS: Attagene CIS-FACTORIAL HepG2 Assay for human Paired Box 6 (PAX6) (AID 2282956); conditions: HepG2 CIS-FACTORIAL PAX6 reporter transcription, RNA readout; actives raise or lower the signal
Procedure, shortened: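 Values derive from bidirectional curve fitting of reporter mRNA signal relative to DMSO. HepG2 cells bearing transfected cis-regulated MRTUs were exposed for 24 h; transcripts were read by RT-PCR and capillary electrophoresis.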

[10] = ATG_PXRE_CIS: Attagene CIS-FACTORIAL HepG2 Assay for human Pregnane X Receptor Element (PXRE) (AID 2282957); conditions: HepG2 Attagene CIS-FACTORIAL PXRE reporter, mRNA; actives raise or lower the signal
Procedure, shortened: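 Fluorescent capillary electrophoresis of amplified reporter cDNA gave the signal, collected 24 h after dosing HepG2 cells that held transfected cis-element reporter constructs.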

[11] = ATG_PPRE_CIS: Attagene CIS-FACTORIAL HepG2 Assay for human Peroxisome Proliferator-activated Response Element (PPRE) (AID 2282958); conditions: HepG2 PPRE cis-element reporter, Attagene transcription factor profiling; actives raise or lower the signal
Procedure, shortened: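 PPRE activity in HepG2: transient cis-reporter transfection, 24 h compound incubation, reporter mRNA by RT-PCR and CE fluorescence; gain/loss fitted against DMSO.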

[12] = ATG_RORE_CIS: Attagene CIS-FACTORIAL HepG2 Assay for human RAR-related Orphan Receptor Element (RORE) (AID 2282959); conditions: HepG2 Attagene cis-factorial RORE reporter, mRNA; actives raise or lower the signal
Procedure, shortened: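 A 24-hour exposure of transfected HepG2 hepatoma cells precedes RNA isolation and reporter RT-PCR. Labeled products are digested with HpaI and resolved by capillary electrophoresis, with gain or loss of signal scored relative to DMSO.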

[13] = ATG_Sox_CIS: Attagene CIS-FACTORIAL HepG2 Assay for human SRY-box transcription factor (SOX) (AID 2282960); conditions: HepG2 Attagene cis-factorial SOX reporter, mRNA; actives raise or lower the signal
Procedure, shortened: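 HepG2, cis reporter units, 24 h exposure. Reporter mRNA: RT-PCR → FAM labelling → HpaI → CE fluorescence. Bidirectional fit vs DMSO.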

[14] = molecular target: Transcription factor Sp1 (Homo sapiens) (UniProt P08047); assay: ATG_Sp1_CIS: Attagene CIS-FACTORIAL HepG2 Assay for human Specificity Protein 1 (Sp1) (AID 2282961); conditions: HepG2 Sp1 cis-reporter transcription, actives raise or lower the signal
Procedure, shortened: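 Liver-derived HepG2 cells, cis-element reporter library, 24 h treatment; RNA isolated, cDNA amplified with reporter-specific primers, FAM-labeled fragments sized on capillary analyzer. DMSO baseline, bidirectional curve fit.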

[15] = ATG_SREBP_CIS: Attagene CIS-FACTORIAL HepG2 Assay for human Sterol Regulatory Element Binding (SREBP) (AID 2282962); conditions: HepG2 Attagene cis-factorial SREBP reporter, mRNA; actives raise or lower the signal
Procedure, shortened: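 Values derive from bidirectional curve fitting with DMSO as baseline. The underlying measurement is reporter mRNA from cis-element-regulated units in transiently transfected HepG2, quantified by RT-PCR and capillary electrophoresis after 24 h exposure.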

[16] = molecular target: Signal transducer and activator of transcription 3 (Homo sapiens) (UniProt P40763); assay: ATG_STAT3_CIS: Attagene CIS-FACTORIAL HepG2 Assay for human Signal Transducer and Activator of Transcription 3 (STAT3) (AID 2282963); conditions: HepG2, Attagene cis-factorial STAT3 reporter transcription; actives raise or lower the signal
Procedure, shortened: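 Readout is reporter transcript quantified by RT-PCR and capillary electrophoresis, with 6-FAM primer extension and HpaI digestion. Total RNA is taken 24 h after dosing transiently transfected HepG2 carrying cis-regulated reporter units. Bidirectional fit against DMSO.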

[17] = ATG_TA_CIS: Attagene CIS-FACTORIAL HepG2 Assay for human TA Basal Promoter (AID 2282964); conditions: HepG2 Attagene CIS-factorial TA basal promoter reporter; actives raise or lower the signal
Procedure, shortened: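 HepG2 cells transiently transfected with multiple reporter units under cis promoter elements, reporting endogenous transcription factor activity; this endpoint tracks the TA basal promoter as background control. Reporter mRNA after 24 h dosing measured by RT-PCR/capillary electrophoresis; bidirectional fits versus DMSO.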

[18] = ATG_GRE_CIS: Attagene CIS-FACTORIAL HepG2 Assay for human Glucocorticoid Response Elements (GRE) (AID 2282947); conditions: HepG2 GRE cis-reporter, Attagene multiplex mRNA; actives raise or lower the signal
Procedure, shortened: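 Reporter transcripts read by RT-PCR with capillary electrophoresis fluorescence after a 24 h chemical exposure of HepG2 cells transiently transfected with multiple cis-element reporter units. Gain or loss fitted against DMSO.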

[19] = ATG_PBREM_CIS: Attagene CIS-FACTORIAL HepG2 Assay for human Phenobarbital-responsive Enhancer Module (PBREM) (AID 2282955); conditions: HepG2 PBREM cis-reporter, Attagene multiplexed transcription; actives raise or lower the signal
Procedure, shortened: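 Measures endogenous factor action on a phenobarbital-responsive enhancer module. HepG2 transiently carrying cis reporters, 24 h treatment, mRNA read-out by RT-PCR plus capillary electrophoresis.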

Measured: AC50

Sequence of Transcription factor Sp1 (Homo sapiens) (P08047 whole entry, looked up, the tested form may be a part): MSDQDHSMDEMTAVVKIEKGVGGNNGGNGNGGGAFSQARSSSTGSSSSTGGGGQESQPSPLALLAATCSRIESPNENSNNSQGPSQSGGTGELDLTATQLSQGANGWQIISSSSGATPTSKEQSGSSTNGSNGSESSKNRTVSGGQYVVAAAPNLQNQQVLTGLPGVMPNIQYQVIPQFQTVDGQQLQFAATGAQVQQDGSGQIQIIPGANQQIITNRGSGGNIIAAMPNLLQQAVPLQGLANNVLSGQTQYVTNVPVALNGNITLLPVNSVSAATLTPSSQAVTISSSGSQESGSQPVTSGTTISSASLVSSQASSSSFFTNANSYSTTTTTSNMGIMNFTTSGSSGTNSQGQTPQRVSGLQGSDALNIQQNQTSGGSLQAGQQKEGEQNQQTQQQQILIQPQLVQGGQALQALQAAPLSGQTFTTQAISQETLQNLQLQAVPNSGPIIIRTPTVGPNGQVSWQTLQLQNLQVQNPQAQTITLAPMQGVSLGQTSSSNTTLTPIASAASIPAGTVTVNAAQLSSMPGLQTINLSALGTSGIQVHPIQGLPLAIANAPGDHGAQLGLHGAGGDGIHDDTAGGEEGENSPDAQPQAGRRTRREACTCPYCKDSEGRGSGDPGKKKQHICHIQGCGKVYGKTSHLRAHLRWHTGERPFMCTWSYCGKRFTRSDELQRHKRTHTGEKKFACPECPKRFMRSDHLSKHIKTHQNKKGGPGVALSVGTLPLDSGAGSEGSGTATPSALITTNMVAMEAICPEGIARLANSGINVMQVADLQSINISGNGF
Sequence of Hepatocyte nuclear factor 6 (Homo sapiens) (Q9UBC0 whole entry, looked up): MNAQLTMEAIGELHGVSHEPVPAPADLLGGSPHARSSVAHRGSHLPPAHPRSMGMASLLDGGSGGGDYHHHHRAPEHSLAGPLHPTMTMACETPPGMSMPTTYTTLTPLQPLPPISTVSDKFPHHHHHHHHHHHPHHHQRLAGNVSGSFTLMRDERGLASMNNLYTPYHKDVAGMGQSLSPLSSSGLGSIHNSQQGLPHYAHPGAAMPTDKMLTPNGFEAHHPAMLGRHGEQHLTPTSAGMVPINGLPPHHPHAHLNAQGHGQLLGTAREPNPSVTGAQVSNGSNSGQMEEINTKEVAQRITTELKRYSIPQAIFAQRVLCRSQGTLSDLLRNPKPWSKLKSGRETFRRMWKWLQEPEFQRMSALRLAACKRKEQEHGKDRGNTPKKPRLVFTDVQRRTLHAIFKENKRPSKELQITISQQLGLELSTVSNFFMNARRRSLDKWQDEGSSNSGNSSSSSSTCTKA
Sequence of Paired box protein Pax-6 (Homo sapiens) (P26367 whole entry, looked up): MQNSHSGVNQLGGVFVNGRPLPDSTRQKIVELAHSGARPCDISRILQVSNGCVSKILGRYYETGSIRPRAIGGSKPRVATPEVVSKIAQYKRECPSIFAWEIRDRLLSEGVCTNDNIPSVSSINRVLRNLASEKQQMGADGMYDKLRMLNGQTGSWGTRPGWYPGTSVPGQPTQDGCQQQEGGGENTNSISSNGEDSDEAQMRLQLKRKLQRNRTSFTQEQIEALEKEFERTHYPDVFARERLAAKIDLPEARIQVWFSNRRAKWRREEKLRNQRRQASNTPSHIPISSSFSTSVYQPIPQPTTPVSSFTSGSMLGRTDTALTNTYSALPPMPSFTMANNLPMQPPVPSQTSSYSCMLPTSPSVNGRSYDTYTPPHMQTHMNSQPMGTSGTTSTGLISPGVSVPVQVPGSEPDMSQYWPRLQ
Sequence of Heat shock factor protein 1 (Homo sapiens) (Q00613 whole entry, looked up): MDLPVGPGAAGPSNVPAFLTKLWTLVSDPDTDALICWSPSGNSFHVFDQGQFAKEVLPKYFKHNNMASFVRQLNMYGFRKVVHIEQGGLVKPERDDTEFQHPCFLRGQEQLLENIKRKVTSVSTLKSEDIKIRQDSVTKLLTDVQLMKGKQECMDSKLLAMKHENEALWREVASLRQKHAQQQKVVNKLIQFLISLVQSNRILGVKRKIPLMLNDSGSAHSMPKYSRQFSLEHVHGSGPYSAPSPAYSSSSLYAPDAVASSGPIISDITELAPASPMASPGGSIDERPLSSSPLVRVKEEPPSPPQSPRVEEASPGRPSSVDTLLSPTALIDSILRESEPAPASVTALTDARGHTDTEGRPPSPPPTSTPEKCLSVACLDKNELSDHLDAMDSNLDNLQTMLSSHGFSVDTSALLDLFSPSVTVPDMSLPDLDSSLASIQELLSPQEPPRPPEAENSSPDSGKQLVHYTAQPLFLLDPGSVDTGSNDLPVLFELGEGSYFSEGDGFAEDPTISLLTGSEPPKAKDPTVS
Sequence of Hypoxia-inducible factor 1-alpha (Homo sapiens) (Q16665 whole entry, looked up): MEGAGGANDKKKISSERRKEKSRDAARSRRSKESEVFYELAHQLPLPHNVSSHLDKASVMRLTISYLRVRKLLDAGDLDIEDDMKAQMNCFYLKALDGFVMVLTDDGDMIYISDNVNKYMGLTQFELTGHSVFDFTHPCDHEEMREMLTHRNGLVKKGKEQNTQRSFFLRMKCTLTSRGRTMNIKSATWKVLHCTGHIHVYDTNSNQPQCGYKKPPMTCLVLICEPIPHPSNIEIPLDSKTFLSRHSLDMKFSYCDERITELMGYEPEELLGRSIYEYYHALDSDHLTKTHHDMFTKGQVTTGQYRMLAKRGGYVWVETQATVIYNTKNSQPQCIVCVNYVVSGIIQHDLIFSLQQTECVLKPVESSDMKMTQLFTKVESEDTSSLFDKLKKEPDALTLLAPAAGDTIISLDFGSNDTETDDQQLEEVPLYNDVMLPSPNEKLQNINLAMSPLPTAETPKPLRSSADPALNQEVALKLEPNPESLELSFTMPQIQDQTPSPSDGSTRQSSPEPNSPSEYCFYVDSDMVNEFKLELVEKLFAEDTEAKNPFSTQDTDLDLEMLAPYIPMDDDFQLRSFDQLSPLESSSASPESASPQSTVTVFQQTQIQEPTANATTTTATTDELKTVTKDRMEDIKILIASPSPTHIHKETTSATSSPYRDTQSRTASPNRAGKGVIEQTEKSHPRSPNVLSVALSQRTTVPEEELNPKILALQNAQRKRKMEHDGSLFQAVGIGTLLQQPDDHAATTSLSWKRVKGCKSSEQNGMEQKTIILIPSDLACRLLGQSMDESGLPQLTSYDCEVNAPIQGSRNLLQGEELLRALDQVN
Sequence of Signal transducer and activator of transcription 3 (Homo sapiens) (P40763 whole entry, looked up): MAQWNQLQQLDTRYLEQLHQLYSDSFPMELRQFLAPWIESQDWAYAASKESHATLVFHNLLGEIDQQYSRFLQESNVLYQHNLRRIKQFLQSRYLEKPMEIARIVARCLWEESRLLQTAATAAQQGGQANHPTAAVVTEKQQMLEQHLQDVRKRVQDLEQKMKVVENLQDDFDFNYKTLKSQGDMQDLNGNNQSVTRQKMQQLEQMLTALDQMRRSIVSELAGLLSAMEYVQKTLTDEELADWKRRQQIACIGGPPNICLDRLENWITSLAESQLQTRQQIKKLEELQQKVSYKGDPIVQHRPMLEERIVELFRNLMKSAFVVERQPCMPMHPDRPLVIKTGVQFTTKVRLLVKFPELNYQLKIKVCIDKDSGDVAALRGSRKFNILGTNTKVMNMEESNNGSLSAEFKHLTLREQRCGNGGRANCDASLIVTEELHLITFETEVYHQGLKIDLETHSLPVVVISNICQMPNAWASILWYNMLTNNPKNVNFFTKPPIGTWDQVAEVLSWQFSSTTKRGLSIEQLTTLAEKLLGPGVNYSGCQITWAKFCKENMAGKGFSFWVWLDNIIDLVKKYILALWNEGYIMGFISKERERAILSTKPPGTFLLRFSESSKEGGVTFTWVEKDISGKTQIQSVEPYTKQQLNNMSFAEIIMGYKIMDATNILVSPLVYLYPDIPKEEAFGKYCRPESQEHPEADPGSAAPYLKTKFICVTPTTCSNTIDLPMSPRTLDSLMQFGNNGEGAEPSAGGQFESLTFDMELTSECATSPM

CCCCCC(=O)O
inactive: [1] | [2] | [3] | [4] | [5] | [6] | [7] | [8] | [9] | [11] | [12] | [13] | [14] | [15] | [16] | [17]
active: [10] 53 µM

CCCCCCCCCCCCCCCCCC(=O)O
inactive: [1] | [2] | [3] | [4] | [5] | [6] | [7] | [8] | [9] | [10] | [12] | [13] | [14] | [15] | [16] | [17]

CCCCOC(=O)CCCCCCCCC(=O)OCCCC
inactive: [1] | [18] | [2] | [3] | [4] | [5] | [6] | [7] | [8] | [19] | [9] | [10] | [12] | [14] | [15] | [16] | [17]

CCCCCCCCCCCCCCCC
active: [10] 26.1 µM
inactive: [1] | [18] | [2] | [3] | [4] | [5] | [6] | [7] | [8] | [9] | [11] | [14] | [15] | [16] | [17]

CC=Cc1ccc(O)c(OC)c1
active: [10] 26.1 µM
inactive: [1] | [2] | [3] | [4] | [5] | [6] | [7] | [8] | [19] | [9] | [11] | [12] | [13] | [14] | [15] | [16] | [17]

Cc1ccc(N(C)C)cc1
inactive: [1] | [18] | [2] | [3] | [4] | [5] | [6] | [8] | [19] | [9] | [11] | [14] | [15] | [16] | [17]
active: [10] 27.4 µM

Cc1cccc([N+](=O)[O-])c1C
inactive: [1] | [2] | [3] | [4] | [5] | [6] | [7] | [8] | [19] | [9] | [11] | [13] | [14] | [15] | [16] | [17]
active: [10] 27.1 µM

CC1=C(/C=C/C(C)=C/C=C/C(C)=C/CO)C(C)(C)CCC1
active: [6] 158 µM | [7] 197 µM | [8] 106 µM | [9] 49.1 µM | [10] 0.464 µM | [11] 47.6 µM | [12] 27.9 µM
inactive: [1] | [2] | [3] | [4] | [5] | [19] | [13] | [14] | [15] | [16] | [17]

CCNc1cccc(C)c1
active: [5] 60.8 µM
inactive: [1] | [2] | [3] | [4] | [6] | [7] | [8] | [19] | [9] | [10] | [11] | [12] | [13] | [14] | [15] | [16] | [17]

CCCCCCC(=O)OCC
active: [10] 30.1 µM
inactive: [1] | [2] | [3] | [4] | [5] | [6] | [7] | [8] | [19] | [9] | [11] | [12] | [14] | [15] | [16] | [17]

C=CCc1ccc(O)c(OC)c1
inactive: [1] | [2] | [3] | [4] | [5] | [6] | [7] | [8] | [19] | [9] | [10] | [11] | [12] | [13] | [14] | [15] | [16] | [17]

CCOc1ccc2c(c1)C(C)=CC(C)(C)N2
inactive: [1] | [2] | [3] | [4] | [6] | [19] | [13] | [15] | [16]
active: [7] 152 µM | [8] 148 µM | [9] 100 µM | [10] 1.91 µM | [11] 78.8 µM | [12] 100 µM | [14] 78.9 µM | [17] 100 µM

CCCc1cc(=O)[nH]c(=S)[nH]1
active: [10] 65.4 µM
inactive: [1] | [2] | [3] | [4] | [6] | [7] | [8] | [19] | [9] | [11] | [12] | [13] | [14] | [15] | [16] | [17]

CC(=O)Oc1ccccc1C(=O)O
inactive: [1] | [18] | [2] | [3] | [4] | [6] | [8] | [9] | [12] | [14] | [15] | [16] | [17]
active: [10] 26.9 µM

CC(C)c1ccc(C(=O)N=C(N)N)cc1S(C)(=O)=O
active: [10] 31.7 µM
inactive: [1] | [18] | [2] | [3] | [4] | [5] | [6] | [7] | [8] | [19] | [9] | [12] | [14] | [15] | [16] | [17]
